Compound in this assay: Cc1cc(ccc1-c1ccccc1)C(=O)N1CCCN(CC1)C(=O)CCl [compound 10]
The assay is described as follows: probe-labelled cysteine peptide fold change vs DMSO (competition) (log2 fold change); higher = less target engagement (more negative = stronger competition). The note with it: THP-1, incubation time: 4 h.

This is an account of results in the supplement of paper PMC12067093, “Discovery and optimisation of a covalent ligand for TRIM25 and its application to targeted protein ubiquitination” (Chemical Science, 2025).

Of roughly 21,000 targets only a part is listed; those with the largest changes were picked by preference.
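Further: competitive profiling in live THP-1 cells: cysteine peptides tagged with an iodoacetamide desthiobiotin (IA-DTB) probe, intensity after compound treatment relative to DMSO-treated cells.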

As for “HDAC6_Q9UBN7_539_PATEAELLTCHSAEYVGHLR (UniProt Q9UBN7)”, the “probe-labelled cysteine peptide fold change” value (10 µM) is -0.137 and the “probe-labelled cysteine peptide fold change” value (50 µM) was determined as 0.302.

Regarding “GNB1_P62873_294_LLLAGYDDFNCNVWDALK (UniProt P62873)”, the “probe-labelled cysteine peptide fold change” value reads like this: (10 µM) 0.0699; (50 µM) 0.17.

As to “FHL2_Q14192_275_GFLTERDDILCPDCGK (UniProt Q14192)”, the “probe-labelled cysteine peptide fold change” value (10 µM) turned out to be 0.0254 and the “probe-labelled cysteine peptide fold change” value (50 µM) is -0.163.

On to “GNB1_P62873_148+149_ELAGHTGYLSCCR (UniProt P62873)”, for which the “probe-labelled cysteine peptide fold change” value was -0.185 (10 µM) and -0.407 (50 µM).

As to “GLRX_P35754_26_VVVFIKPTCPYCR (UniProt P35754)”, the “probe-labelled cysteine peptide fold change” value reads like this: (10 µM) -1.05; (50 µM) -3.44.

Consider “HDHD5_Q9BXW7_392_DLCFSPGLMEASHVVNDVNEAVQLVFRK (UniProt Q9BXW7)”, for which the “probe-labelled cysteine peptide fold change” value by setting is: (10 µM) -0.183; (50 µM) -1.22.

Turning to “HELZ_P42694_101_AVLCCMQLK (UniProt P42694)”, the “probe-labelled cysteine peptide fold change” value (10 µM) was -0.198 and the “probe-labelled cysteine peptide fold change” value (50 µM) is -1.11.

With “HAUS2_Q9NVX0_89_CHTLQSMNNHLEAVLK (UniProt Q9NVX0)”, the “probe-labelled cysteine peptide fold change” value runs as follows: (10 µM) 0.0751; (50 µM) -0.239.

With “GEMIN5_Q8TEQ6_82_VSGFTFSHHPGQYNLCATSSDDGTVK (UniProt Q8TEQ6)”, the “probe-labelled cysteine peptide fold change” value reads like this: (10 µM) 0.193; (50 µM) 0.148.

As to “GOLGA4_Q13439_1085_ILLFGCEK (UniProt Q13439)”, the “probe-labelled cysteine peptide fold change” value (10 µM) was -0.11 and the “probe-labelled cysteine peptide fold change” value (50 µM) was 0.095.

On to “FLCN_Q8NFG4_215_VFEAEQFGCPQR (UniProt Q8NFG4)”, for which the “probe-labelled cysteine peptide fold change” value runs as follows: (10 µM) -0.0204; (50 µM) -0.54.

Regarding “FYCO1_Q9BQS8_293_LTCLVAELQK (UniProt Q9BQS8)”, the “probe-labelled cysteine peptide fold change” value turned out to be 0.0275 (10 µM) and 0.224 (50 µM).

As to “GRHPR_Q9UBQ7_288_NCVILPHIGSATHR (UniProt Q9UBQ7)”, the “probe-labelled cysteine peptide fold change” value (10 µM) is 0.293 and the “probe-labelled cysteine peptide fold change” value (50 µM) came out at 0.0427.

Turning to “HINT1_P49773_38_CLAFHDISPQAPTHFLVIPK (UniProt P49773)”, the “probe-labelled cysteine peptide fold change” value was found to be 0.0727 (10 µM) and 0.0613 (50 µM).

“GSTP1_P09211_102_DQQEAALVDMVNDGVEDLRCK (UniProt P09211)”: the “probe-labelled cysteine peptide fold change” value reads like this: (10 µM) 0.0332; (50 µM) 1.08.

Consider “GPD1L_Q8N335_216_NIVAVGAGFCDGLR (UniProt Q8N335)”, for which the “probe-labelled cysteine peptide fold change” value (10 µM) was -0.0284 and the “probe-labelled cysteine peptide fold change” value (50 µM) is 0.115.

In the case of “GOLGA3_Q08378_769_LGELQGEAASREDTICLLQNEK (UniProt Q08378)”, the “probe-labelled cysteine peptide fold change” value (10 µM) was -0.084 and the “probe-labelled cysteine peptide fold change” value (50 µM) was -0.193.

On to “GLOD4_Q9HC38-2_41_VLRHEEFEEGCK (UniProt Q9HC38)”, for which the “probe-labelled cysteine peptide fold change” value was -0.835 (10 µM) and -1.19 (50 µM).

“GLA_P06280_56_FMCNLDCQEEPDSCISEK (UniProt P06280)”: the “probe-labelled cysteine peptide fold change” value was 0.07 (10 µM) and -0.0872 (50 µM).

Take “HERC4_Q5GLZ8_58+60_HTVFVLDDGTVYTCGCNDLGQLGHEK (UniProt Q5GLZ8)”: the “probe-labelled cysteine peptide fold change” value by setting is: (10 µM) -0.0133; (50 µM) -1.05.

Take “GPAA1_O43292_266_GGLLCTLQGK (UniProt O43292)”: the “probe-labelled cysteine peptide fold change” value by setting is: (10 µM) -0.168; (50 µM) -0.0244.

Turning to “FHOD1_Q9Y613_43_APTCSLDGALPLGAQIPAVHR (UniProt Q9Y613)”, the “probe-labelled cysteine peptide fold change” value is -0.105 (10 µM) and 0.425 (50 µM).

As to “HEATR5A_Q86XA9_1635_QIICAAQEHVK (UniProt Q86XA9)”, the “probe-labelled cysteine peptide fold change” value runs as follows: (10 µM) 0.0658; (50 µM) 0.171.

Consider “GABPA_Q06546_69_LQCSLDAHEICLQDIQLDPER (UniProt Q06546)”, for which the “probe-labelled cysteine peptide fold change” value (10 µM) came to 0.331 and the “probe-labelled cysteine peptide fold change” value (50 µM) was -0.0571.

As for “HDAC8_Q9BY41_153_KDEASGFCYLNDAVLGILR (UniProt Q9BY41)”, the “probe-labelled cysteine peptide fold change” value is -0.0393 (10 µM) and 0.0564 (50 µM).

Turning to “GBF1_Q92538_1707_IDCFLPHLRDELFK (UniProt Q92538)”, the “probe-labelled cysteine peptide fold change” value was -0.0239 (10 µM) and -0.111 (50 µM).

As to “GTF3A_Q92664_191_AHEGYVCQK (UniProt Q92664)”, the “probe-labelled cysteine peptide fold change” value reads like this: (10 µM) 0.112; (50 µM) -0.151.

As for “HGS_O14964_212_VCEPCYEQLNR (UniProt O14964)”, the “probe-labelled cysteine peptide fold change” value runs as follows: (10 µM) 0.0236; (50 µM) -0.13.
